Assay results as given in PubChem BioAssay.
Calls of active or inactive are those of the source.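 The calls were made as follows, unless noted: active = percent response above 42, roughly 3 SD of non-fluorescent test compounds; inactive = the rest.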

Experiments:
[1] = reduced mouse 2C T cell binding to pMHC/ICAM-1 vesicles – MLPCN validation set, flow cytometry, LFA-1/ICAM-1 modulator project, pilot screen (AID 2523;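 active = response below a set limit, under 55% cells CD8-positive and vesicle-bound, and CD8 cells' 90th-percentile brightness under 279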;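 as to vesicle binding response: mean PE anti-B7-1 fluorescence of CD8+ cells relative to row control; 100% = QL9-loaded vesicles with DMSO vehicle in the same plate row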); conditions: 2C mouse CD8+ T cells, at 7 µM, stronger effect = lower value; double positive events: measured here: CD8+/vesicle+ event percentage
[2] = target: Integrin beta-1 (Homo sapiens) + Integrin alpha-4 (Homo sapiens) (UniProt P13612+P05556); assay: alpha4beta1 integrin LIBS antibody binding reduction – U937 cells, HUTS-21 mAb, flow cytometry, validation set, VLA-4 allosteric modulator project, pilot screen (AID 2674;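 active = inhibition above 50%, about 3 SD of the validation set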;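 also: antibody binding induced by the VLA-4 ligand LDV present at three times its Kd; 0% = LDV ligand with antibody and no compound and 100% = antibody without LDV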); conditions: HUTS-21 LIBS mAb binding, at 6.7 µM, stronger effect = higher value, binding induced by LDV ligand
[3] = calorie-restriction mimetic ROS inhibitors, yeast – validation compound set, pilot screen (AID 2706;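 active = superoxide response below 65% of plate, a cut near 3 SD across the whole screen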;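 also: yeast exposed to compound for one week at 30 degrees C before staining; 100% = mean of all compound wells on the same plate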); conditions: S. cerevisiae aging, superoxide DHE fluorescence; at 10 µM, stronger effect = lower value
[4] = target: Beta-adrenergic receptor kinase 1 (Homo sapiens) (UniProt P25098); assay: GRK2 binders displacing RNA aptamer, biochemical, validation, human GRK2, bead flow cytometry (AID 488806;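 active = aptamer binding inhibition above 30%, about 3 SD of noise from non-fluorescent compounds; inactive = inhibition at or below 30%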); conditions: bead-bound GRK2, FAM-aptamer displacement, at 10 µM, stronger effect = higher value
[5] = target: Beta-2 adrenergic receptor (Homo sapiens) (UniProt P07550); assay: agonist-induced loss of surface beta2AR – cell-based, FAP fluorogen, flow cytometry, validation set, pilot screen (AID 504459); conditions: Am2.2-beta2AR cells, at 10 µM, stronger effect = higher value;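 also: agonist-driven loss of surface beta2AR via internalization measured by FAP dye flow cytometry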
[6] = target: AP-2 complex subunit beta (Homo sapiens) (UniProt P63010); assay: beta-arrestin/AP2 interaction blockers – biochemical, validation set, GST-AP2 beads, flow cytometry, pilot screen (AID 504541;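 active = inhibition above 54%, about 3 SD of non-fluorescent compounds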;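 also: AP2 carries R879A mutation and is captured from E. coli lysate; bead-bound FITC arrestin peptide fluorescence measuring arrestin peptide binding to AP2; 0% = DMSO wells and 100% = excess unlabeled arrestin peptide control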); conditions: FITC arrestin peptide, at 10 µM, stronger effect = higher value, AP2 beta2 appendage fragment, R879A mutant
[7] = cytosolic pH regulators acting via V-ATPase – S. cerevisiae, pHLuorin, HTS validation (AID 504600; in the data active = response above about 15%;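 also: plate controls were DMSO for no effect and reference compound for full effect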); conditions: V-ATPase proton transport, at 10 µM, stronger effect = higher value
[8] = system: anti-desmoglein-3 scFv antibody binding to human DSG3; assay: blockers of pathogenic pemphigus antibody–desmoglein-3 binding – biochemical, validation compound set, bead-based, flow cytometry, pilot screen (AID 588368;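 active = binding below the plate cutoff, the plate median minus 3 SD, with a reading above zero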;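 also: signal is the median channel fluorescence of bead-bound GFP antibody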); conditions: Protein G beads, DSG3-Fc, scFv-GFP binding, at 10 µM, stronger effect = lower value
[9] = Nile Red efflux blockade in pump-expressing yeast – validation compound set, multiplex, phenotypic, pilot screen (AID 588506;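 active = efflux inhibition above 0.42, the validation set average plus 4 SD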;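 also: Nile Red retained in cells so higher fluorescence means more efflux inhibition; 0 = negative control wells and 1 = enniatin B 25 µM full block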); conditions: S. cerevisiae pump-expressing triplex, Nile Red efflux flow cytometry; at 10 µM; stronger effect = higher value; the pumps come from Candida albicans
[10] = target: ATP-binding cassette sub-family B member 6 (Homo sapiens) (UniProt Q9NP58); assay: blockers of ABCB6-driven porphyrin uptake – K562-ABCB6 cells, flow cytometry, validation set, pilot screen (AID 588550;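 active = inhibition above the screen-wide mean plus 3 SD, about 51%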;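 also: 0% = DMSO wells and 100% = benzethonium chloride 70 µM positive control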); conditions: K562-ABCB6 porphyrin accumulation, 1 h, at 10 µM, stronger effect = higher value
[11] = AML differentiation inducers, ER-HoxA9 marrow cells – cell-based, GFP/MAC1 double positive, flow cytometry, validation set, primary screen (AID 588685;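 active = differentiation response of at least 50%, scaled between solvent and reference control, from cells with both markers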;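 also: compound exposure lasts four days before antibody staining and flow analysis; 0% = DMSO wells and 100% = 5 µM fulvestrant positive control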); conditions: stronger effect = higher value, normalized: vehicle 0, fulvestrant 100

Sequence of Beta-2 adrenergic receptor (Homo sapiens) (P07550 whole entry, looked up): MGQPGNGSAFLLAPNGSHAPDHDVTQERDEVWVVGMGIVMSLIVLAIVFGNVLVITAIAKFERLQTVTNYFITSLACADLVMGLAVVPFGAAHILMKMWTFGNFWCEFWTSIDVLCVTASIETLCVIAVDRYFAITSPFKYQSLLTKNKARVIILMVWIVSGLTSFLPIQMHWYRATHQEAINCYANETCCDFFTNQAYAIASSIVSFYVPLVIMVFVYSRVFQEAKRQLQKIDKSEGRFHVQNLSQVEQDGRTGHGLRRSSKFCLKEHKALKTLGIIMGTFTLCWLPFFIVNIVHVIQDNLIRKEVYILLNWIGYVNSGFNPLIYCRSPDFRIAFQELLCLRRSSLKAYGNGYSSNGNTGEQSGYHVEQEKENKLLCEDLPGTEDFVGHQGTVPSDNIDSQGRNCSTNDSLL
Sequence of Integrin beta-1 (Homo sapiens) + Integrin alpha-4 (Homo sapiens) (P05556 whole entry, looked up): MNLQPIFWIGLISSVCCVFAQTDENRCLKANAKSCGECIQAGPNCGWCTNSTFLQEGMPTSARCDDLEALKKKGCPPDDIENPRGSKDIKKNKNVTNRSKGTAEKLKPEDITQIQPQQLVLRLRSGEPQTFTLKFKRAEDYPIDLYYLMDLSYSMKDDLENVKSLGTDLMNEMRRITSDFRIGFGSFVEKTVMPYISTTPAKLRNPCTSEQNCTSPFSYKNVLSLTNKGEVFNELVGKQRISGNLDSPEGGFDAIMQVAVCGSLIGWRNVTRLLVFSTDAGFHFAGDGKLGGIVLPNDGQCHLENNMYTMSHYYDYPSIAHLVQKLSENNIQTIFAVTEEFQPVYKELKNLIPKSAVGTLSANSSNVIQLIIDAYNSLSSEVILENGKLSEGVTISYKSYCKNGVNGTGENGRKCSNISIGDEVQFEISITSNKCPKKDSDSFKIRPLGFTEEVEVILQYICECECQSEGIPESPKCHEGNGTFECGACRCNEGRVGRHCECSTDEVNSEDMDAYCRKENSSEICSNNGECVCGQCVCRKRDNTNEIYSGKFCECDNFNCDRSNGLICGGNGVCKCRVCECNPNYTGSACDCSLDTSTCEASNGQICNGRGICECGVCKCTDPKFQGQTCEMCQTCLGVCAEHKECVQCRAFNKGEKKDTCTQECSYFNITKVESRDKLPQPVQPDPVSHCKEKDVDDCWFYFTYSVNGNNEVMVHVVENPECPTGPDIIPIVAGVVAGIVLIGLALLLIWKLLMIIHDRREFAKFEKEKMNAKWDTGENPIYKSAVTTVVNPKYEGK
Sequence of Integrin beta-1 (Homo sapiens) + Integrin alpha-4 (Homo sapiens) (P13612 whole entry, looked up): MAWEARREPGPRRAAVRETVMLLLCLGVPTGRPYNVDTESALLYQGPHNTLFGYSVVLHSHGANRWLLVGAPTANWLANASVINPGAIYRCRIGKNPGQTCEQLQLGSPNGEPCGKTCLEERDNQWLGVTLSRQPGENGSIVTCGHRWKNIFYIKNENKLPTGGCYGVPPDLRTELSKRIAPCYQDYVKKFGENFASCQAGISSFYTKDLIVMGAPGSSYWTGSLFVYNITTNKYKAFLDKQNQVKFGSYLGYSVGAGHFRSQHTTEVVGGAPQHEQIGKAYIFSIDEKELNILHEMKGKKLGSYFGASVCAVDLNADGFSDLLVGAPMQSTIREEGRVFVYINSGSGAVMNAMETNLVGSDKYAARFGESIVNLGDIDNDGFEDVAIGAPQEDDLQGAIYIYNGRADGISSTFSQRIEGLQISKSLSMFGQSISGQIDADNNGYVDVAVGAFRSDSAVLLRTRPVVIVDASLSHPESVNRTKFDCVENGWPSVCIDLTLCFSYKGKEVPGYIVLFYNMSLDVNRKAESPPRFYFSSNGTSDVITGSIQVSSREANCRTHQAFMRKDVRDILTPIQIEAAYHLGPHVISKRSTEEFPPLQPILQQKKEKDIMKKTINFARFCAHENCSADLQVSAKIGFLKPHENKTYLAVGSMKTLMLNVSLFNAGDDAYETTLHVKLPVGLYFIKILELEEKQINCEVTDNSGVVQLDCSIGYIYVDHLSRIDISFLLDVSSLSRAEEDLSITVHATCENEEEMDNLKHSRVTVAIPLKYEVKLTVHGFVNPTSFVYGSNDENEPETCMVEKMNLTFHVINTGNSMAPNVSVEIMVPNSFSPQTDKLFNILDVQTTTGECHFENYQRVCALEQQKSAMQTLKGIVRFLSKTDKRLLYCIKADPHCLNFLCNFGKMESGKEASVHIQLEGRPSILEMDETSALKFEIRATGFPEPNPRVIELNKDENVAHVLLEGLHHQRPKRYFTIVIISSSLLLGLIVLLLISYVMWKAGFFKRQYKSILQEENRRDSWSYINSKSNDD
Sequence of ATP-binding cassette sub-family B member 6 (Homo sapiens) (Q9NP58 whole entry, looked up): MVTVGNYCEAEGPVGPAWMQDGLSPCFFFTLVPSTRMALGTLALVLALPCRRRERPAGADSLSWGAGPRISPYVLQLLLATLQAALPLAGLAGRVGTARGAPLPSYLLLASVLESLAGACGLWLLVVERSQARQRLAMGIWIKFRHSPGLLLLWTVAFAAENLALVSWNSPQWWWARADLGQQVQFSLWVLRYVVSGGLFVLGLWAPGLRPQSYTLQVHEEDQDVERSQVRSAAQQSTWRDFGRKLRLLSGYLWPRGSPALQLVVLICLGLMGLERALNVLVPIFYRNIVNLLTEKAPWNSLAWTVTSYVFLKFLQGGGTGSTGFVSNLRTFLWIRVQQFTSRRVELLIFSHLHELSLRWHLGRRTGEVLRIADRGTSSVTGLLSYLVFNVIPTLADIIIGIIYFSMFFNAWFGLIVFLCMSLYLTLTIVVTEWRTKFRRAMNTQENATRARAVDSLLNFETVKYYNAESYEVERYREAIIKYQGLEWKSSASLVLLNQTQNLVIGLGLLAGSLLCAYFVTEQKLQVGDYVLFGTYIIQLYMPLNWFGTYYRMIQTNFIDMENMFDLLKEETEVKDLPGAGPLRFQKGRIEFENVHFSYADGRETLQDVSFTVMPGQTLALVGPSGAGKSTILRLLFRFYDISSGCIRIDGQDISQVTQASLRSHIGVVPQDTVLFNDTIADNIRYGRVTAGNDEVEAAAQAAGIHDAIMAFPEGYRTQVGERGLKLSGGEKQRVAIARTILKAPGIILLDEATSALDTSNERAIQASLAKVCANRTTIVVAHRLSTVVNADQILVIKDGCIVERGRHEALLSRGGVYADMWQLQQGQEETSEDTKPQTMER
Sequence of AP-2 complex subunit beta (Homo sapiens) (P63010 whole entry, looked up, the tested form may be a part, one chain of several): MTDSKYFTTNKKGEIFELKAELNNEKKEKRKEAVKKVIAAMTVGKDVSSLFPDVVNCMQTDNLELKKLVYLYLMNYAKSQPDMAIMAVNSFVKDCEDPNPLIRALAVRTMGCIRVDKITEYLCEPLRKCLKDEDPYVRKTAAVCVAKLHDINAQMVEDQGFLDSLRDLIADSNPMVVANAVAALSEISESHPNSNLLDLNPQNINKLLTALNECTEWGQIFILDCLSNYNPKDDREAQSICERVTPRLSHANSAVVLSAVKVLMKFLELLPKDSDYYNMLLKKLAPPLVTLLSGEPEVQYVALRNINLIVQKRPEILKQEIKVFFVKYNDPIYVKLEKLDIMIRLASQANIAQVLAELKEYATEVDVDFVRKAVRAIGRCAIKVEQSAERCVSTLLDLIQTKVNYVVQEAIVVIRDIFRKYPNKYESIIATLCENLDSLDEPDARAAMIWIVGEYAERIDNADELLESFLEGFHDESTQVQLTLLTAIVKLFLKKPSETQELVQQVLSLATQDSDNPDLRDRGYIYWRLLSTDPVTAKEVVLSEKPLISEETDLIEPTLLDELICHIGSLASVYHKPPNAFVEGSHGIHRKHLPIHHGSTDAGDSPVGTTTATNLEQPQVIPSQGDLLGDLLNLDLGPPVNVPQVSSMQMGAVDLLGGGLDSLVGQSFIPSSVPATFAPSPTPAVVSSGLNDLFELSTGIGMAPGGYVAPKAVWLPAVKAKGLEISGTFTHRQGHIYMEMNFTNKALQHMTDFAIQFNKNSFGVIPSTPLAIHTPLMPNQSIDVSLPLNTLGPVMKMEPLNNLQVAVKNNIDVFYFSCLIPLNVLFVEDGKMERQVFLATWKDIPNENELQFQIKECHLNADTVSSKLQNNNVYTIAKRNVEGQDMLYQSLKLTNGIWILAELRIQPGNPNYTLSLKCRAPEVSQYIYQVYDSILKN
Sequence of Beta-adrenergic receptor kinase 1 (Homo sapiens) (P25098 whole entry, looked up): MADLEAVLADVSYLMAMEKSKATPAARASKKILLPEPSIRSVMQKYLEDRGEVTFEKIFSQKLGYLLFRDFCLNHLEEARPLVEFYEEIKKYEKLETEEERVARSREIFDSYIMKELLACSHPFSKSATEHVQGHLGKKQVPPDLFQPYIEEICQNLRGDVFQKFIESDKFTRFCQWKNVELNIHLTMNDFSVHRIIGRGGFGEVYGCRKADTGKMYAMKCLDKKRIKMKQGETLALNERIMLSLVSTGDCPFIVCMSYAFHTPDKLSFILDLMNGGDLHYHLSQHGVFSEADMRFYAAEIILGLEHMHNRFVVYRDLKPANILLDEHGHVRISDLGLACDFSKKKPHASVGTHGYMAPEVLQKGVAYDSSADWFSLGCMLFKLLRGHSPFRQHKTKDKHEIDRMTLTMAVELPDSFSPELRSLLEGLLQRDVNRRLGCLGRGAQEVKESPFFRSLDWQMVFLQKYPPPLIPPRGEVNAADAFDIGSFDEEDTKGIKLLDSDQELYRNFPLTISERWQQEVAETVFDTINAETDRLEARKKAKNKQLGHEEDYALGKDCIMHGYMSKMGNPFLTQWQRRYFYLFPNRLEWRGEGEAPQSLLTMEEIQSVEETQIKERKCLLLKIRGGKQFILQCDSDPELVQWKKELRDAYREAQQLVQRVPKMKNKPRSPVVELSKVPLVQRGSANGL

| SMILES | double positive events [1] [%] | vesicle binding response [1] | inhibition [2] | superoxide response (% of plate) [3] | aptamer binding inhibition [4] | response [5] | inhibition [6] | response [7] | binding (% of control) [8] | efflux inhibition (fraction of control) [9] | inhibition [10] | differentiation response [11] |
| --- | --- | --- | --- | --- | --- | --- | --- | --- | --- | --- | --- | --- |
| O=C(Nc1ccccc1)c1ccccc1CCc1ccccc1 | 61.3 | 167% (inactive) | 6.95% (inactive) | 90.9% (inactive) | 5% (inactive) | 46.6% (active) | 9.22% (inactive) | -1.57% (inactive) | 95.3% (inactive) | -0.12 (inactive) | 0% (inactive) | -0.18% (inactive) |
| CC(C)=CCCC(C)CN1CCC(N2CCC(C(=O)N3CCCC3)CC2)CC1 (stereo not given) | 66.5 | 278% (inactive) | -11.3% (inactive) | 93.3% (inactive) | -12% (inactive) | 35% (inactive) | -10.9% (inactive) | -0.07% (inactive) | 106% (inactive) | -0.03 (inactive) | 5% (inactive) | -7.2% (inactive) |
| CCOCc1cc(C)[nH]c(=O)c1C#N | 60.2 | 225% (inactive) | 3.67% (inactive) | 98.3% (inactive) | 2% (inactive) | 1.78% (inactive) | -6.13% (inactive) | 1.03% (inactive) | 102% (inactive) | -0.21 (inactive) | 7% (inactive) | -4% (inactive) |
| CN1CCN(C2=Nc3cc(Cl)ccc3Nc3ccccc32)CC1 | 61.7 | 222% (inactive) | 31.2% (inactive) | 84.7% (inactive) | -4% (inactive) | -25% (inactive) | 9.21% (inactive) | 6.59% (inactive) | 102% (inactive) | 0.04 (inactive) | -2% (inactive) | -5.97% (inactive) |
| COc1ccc(CCCC(=O)O)c(C)c1 | 63.8 | 282% (inactive) | -9.06% (inactive) | 92.3% (inactive) | -1% (inactive) | 1.17% (inactive) | 5.62% (inactive) | -1.31% (inactive) | 111% (inactive) | -0.2 (inactive) | 17% (inactive) | 0% (inactive) |
| O=c1[nH]c(Cc2ccccc2)nc2c1oc1ccccc12 | 58.4 | 200% (inactive) | -7.25% (inactive) | 94% (inactive) | 12% (inactive) | 0.02% (inactive) | -7.86% (inactive) | -2.08% (inactive) | 97% (inactive) | -0.17 (inactive) | 4% (inactive) | -4% (inactive) |
| CC[N+](C)(C)Cc1ccccc1Br | 63.8 | 185% (inactive) | 8.25% (inactive) | 96.2% (inactive) | 4% (inactive) | -19.8% (inactive) | -11.2% (inactive) | -30.5% (inactive) | 102% (inactive) | 0 (inactive) | 2% (inactive) | -11.9% (inactive) |
| COc1ccc(CCNC(=O)c2c(O)c3c([nH]c2=O)CCCC3)cc1 | 62.2 | 180% (inactive) | 3.14% (inactive) | 124% (inactive) | -6% (inactive) | -28.9% (inactive) | -16.3% (inactive) | 9.51% (inactive) | 30.9% (active) | 0 (inactive) | 1% (inactive) | -0.06% (inactive) |
| COc1ccc(Cl)cc1C(=O)NCCc1ccc(S(=O)(=O)NC(=O)NC2CCCCC2)cc1 | 60.4 | 155% (inactive) | -10.5% (inactive) | 114% (inactive) | 4% (inactive) | -18.8% (inactive) | 3.88% (inactive) | -2.06% (inactive) | 101% (inactive) | -0.28 (inactive) | 8% (inactive) | -10.4% (inactive) |
| COc1ccc(N2C(=O)C3CCCN3C2=O)cc1 (stereo not given) | 61.6 | 146% (inactive) | -1.79% (inactive) | 98.7% (inactive) | -1% (inactive) | 7.47% (inactive) | 9.15% (inactive) | 1.78% (inactive) | 102% (inactive) | 0.12 (inactive) | 7% (inactive) | 2.4% (inactive) |
| CC(C)CC(=O)N(Cc1ccc(F)cc1)C1CCS(=O)(=O)C1 (stereo not given) | 61.8 | 204% (inactive) | 0.25% (inactive) | 114% (inactive) | 2% (inactive) | 22.9% (inactive) | 1.93% (inactive) | 3.28% (inactive) | 102% (inactive) | 0.91 (active) | 19% (inactive) | -8.96% (inactive) |
| C=CCN1C(=O)c2oc3ccccc3c(=O)c2C1c1ccc(O)c(OC)c1 (stereo not given) | 60.1 | 150% (inactive) | 10.5% (inactive) | 102% (inactive) | 2% (inactive) | 105% (active) | -0.24% (inactive) | 2.05% (inactive) | 99.1% (inactive) | 0.37 (inactive) | 0% (inactive) | 40.8% (inactive) |
| CCN(Cc1cnn(C)c1)Cc1nc(C(c2ccccc2)c2ccccc2)no1 | 61.8 | 168% (inactive) | 7.4% (inactive) | 120% (inactive) | -5% (inactive) | -21.6% (inactive) | -13.6% (inactive) | -8.11% (inactive) | 98.8% (inactive) | -0.04 (inactive) | 1% (inactive) | 16.7% (inactive) |
| Nc1cccc2nc3ccccc3cc12 | 60.9 | 235% (inactive) | 9.1% (inactive) | 113% (inactive) | 3% (inactive) | 2.19% (inactive) | 2.41% (inactive) | -17.4% (inactive) | 102% (inactive) | -0.04 (inactive) | 2% (inactive) | -6.96% (inactive) |
| O=c1cc(-c2ccc3c(c2)OCCO3)oc2ccc(Cl)cc12 | 59 | 102% (inactive) | 2.93% (inactive) | 98.9% (inactive) | -1% (inactive) | -2.34% (inactive) | -6.8% (inactive) | 51.3% (active) | 74.9% (active) | 0.08 (inactive) | 27% (inactive) | -6.03% (inactive) |
